PubChem BioAssay (Tox21)
Inconclusive results are not listed. Activity calls are given as the source filed them. Unless noted, calls follow the shape of the dose curve; as a rule, active = well fitted curve in the direction sought with a large enough effect in the repeat runs; inconclusive = weak or mixed curves; inactive = no such curve, though single readings can be large; an effect the other way counts as inactive or inconclusive.

Columns and labels:
[1] = qHTS assay to identify small molecule agonists of the hypoxia (HIF-1) signaling pathway - cell viability counter screen (AID 1224844; calls by dose curve; also: nearly all actives have a fitted effect of over 50% in size; also: potency is read from the fitted curve at half-maximal effect)
How it was run: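 CellTiter-Glo luminescence read-out, 30 min RT, taken in the same wells as the beta-lactamase HRE reporter assay; HRE-bla ME-180 cells, 0.5% dialyzed FBS, 17 hr compound treatment at 37C, 5% CO2.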

[2] = qHTS assay to identify small molecule agonists of H2AX - cell viability counter screen (AID 1224847; calls by dose curve; also: nearly all actives have a fitted effect of over 30% in size; also: potency is read from the fitted curve at half-maximal effect)
How it was run: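 Counter-screen for viability: CellTiter-Glo ATP luminescence read after 3 h compound treatment (15-point titration, 0.76% DMSO final) of CHO-K1 cells at 37C, with 30 min room-temperature reagent incubation.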

[3] = qHTS assay to identify small molecule antagonists of the estrogen related receptor (ERR) signaling pathway from Tox21 library (AID 1224848); also: nearly all actives have a fitted effect of over 50% in size; also: potency is read from the fitted curve at half-maximal effect
How it was run: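 Quantitative high-throughput format: ERR reporter cells (2,000/well) pre-incubated 6 h, treated 18 h at 37 C with compounds in DMSO alongside positive and negative controls, then read by ONE-Glo luminescence.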

[4] = qHTS assay to identify small molecule agonists of the estrogen related receptor (ERR) signaling pathway from Tox21 library (AID 1224849; calls by dose curve; also: nearly all actives have a fitted effect of over 15% in size); details: ERR reporter cell line, ONE-Glo luciferase, 18 h; at 92.4 µM (top of the series) unless noted
How it was run: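 Luminescence readout (ONE-Glo, 30 min RT) after 18 h compound exposure at 37 C of NTP-supplied ERR reporter cells; cells were plated 6 h before compound addition by pin tool.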

[5] = qHTS RealTime-Glo MT Cell Viability Assay in HepG2 cells - 24 hour (AID 1224867); also: nearly all actives have a fitted effect of over 50% in size; also: potency is read from the fitted curve at half-maximal effect
How it was run: (§1)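 HepG2 cells were seeded at 600 cells/well together with NanoLuc luciferase and a cell-permeant prosubstrate, preincubated 5 h at 37 C/5% CO2, then pin-dosed with compounds in DMSO. Nonlytic luminescence from viable cells was read at each time point.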

[6] = qHTS RealTime-Glo MT Cell Viability Assay in HEK293 cells - 32 hour (AID 1224868); also: nearly all actives have a fitted effect of over 50% in size; also: potency is read from the fitted curve at half-maximal effect
How it was run: (§2)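 HEK293 cells were seeded at 600 cells/well together with NanoLuc luciferase and cell-permeant prosubstrate, preincubated 5 h at 37 C/5% CO2, then given compound in DMSO by pintool. Luminescence from viable-cell prosubstrate reduction was read repeatedly over 40 h.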

[7] = A CellTox Green Cytotoxicity Assay to monitor cytotoxicity in HEK293 cells - 0 hour (AID 1224869); also: nearly all actives have a fitted effect of over 50% in size
How it was run: (§3)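 Read-out: fluorescence of a cell-impermeant cyanine dye staining DNA of dead cells, proportional to cytotoxicity. HEK293, 600 cells/well with reagent, compound (23 nL DMSO) added after 5 h; reads at 0, 8, 16, 24, 32, 40 h.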

[8] = qHTS RealTime-Glo MT Cell Viability Assay in HepG2 cells - 40 hour (AID 1224870); also: nearly all actives have a fitted effect of over 50% in size; also: potency is read from the fitted curve at half-maximal effect
How it was run: (§4)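 HepG2 cells (600/well) mixed with RealTime-Glo MT reagent, settled 5 h at 37 C/5% CO2 before compound addition. Nonlytic NanoLuc luminescence from viable-cell prosubstrate reduction read repeatedly during 40 h treatment at 37 C.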

[9] = A CellTox Green Cytotoxicity Assay to monitor cytotoxicity in HEK293 cells - 40 hour (AID 1224871); also: nearly all actives have a fitted effect of over 45% in size; also: potency is read from the fitted curve at half-maximal effect
How it was run: as §3

[10] = qHTS RealTime-Glo MT Cell Viability Assay in HEK293 cells - 16 hour (AID 1224872); also: nearly all actives have a fitted effect of over 50% in size; also: potency is read from the fitted curve at half-maximal effect
How it was run: as §2

[11] = qHTS RealTime-Glo MT Cell Viability Assay in HepG2 cells - 8 hour (AID 1224873); also: nearly all actives have a fitted effect of over 55% in size; also: potency is read from the fitted curve at half-maximal effect
How it was run: as §4

[12] = qHTS RealTime-Glo MT Cell Viability Assay in HEK293 cells - 40 hour (AID 1224874); details: RealTime-Glo luminescence; max response: active compounds read low; also: nearly all actives have a fitted effect of over 50% in size; also: potency is read from the fitted curve at half-maximal effect
How it was run: (§5)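 Luminescence readout at each listed time point; HEK293, 600 cells/well, RealTime-Glo MT reagent added with cells; compounds pinned (23 nL in DMSO) after 5 h at 37 C; continuous culture at 37 C.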

[13] = A CellTox Green Cytotoxicity Assay to monitor cytotoxicity in HEK293 cells - 24 hour (AID 1224875); also: nearly all actives have a fitted effect of over 45% in size; also: potency is read from the fitted curve at half-maximal effect
How it was run: as §3

[14] = qHTS RealTime-Glo MT Cell Viability Assay in HepG2 cells - 32 hour (AID 1224877); also: nearly all actives have a fitted effect of over 55% in size; also: potency is read from the fitted curve at half-maximal effect
How it was run: as §1

[15] = A CellTox Green Cytotoxicity Assay to monitor cytotoxicity in HepG2 cells - 24 hour (AID 1224878); also: nearly all actives have a fitted effect of over 45% in size; also: potency is read from the fitted curve at half-maximal effect
How it was run: (§6)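 HepG2, 600 cells/well premixed w/ CellTox Green; 5 h settle, 37 C/5% CO2; pintool cpd add (DMSO); 37 C, 40 h; fluorescence read at 0, 8, 16, 24, 32, 40 h.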

[16] = A CellTox Green Cytotoxicity Assay to monitor cytotoxicity in HepG2 cells - 40 hour (AID 1224879); also: nearly all actives have a fitted effect of over 40% in size; also: potency is read from the fitted curve at half-maximal effect
How it was run: as §6

[17] = qHTS RealTime-Glo MT Cell Viability Assay in HEK293 cells - 0 hour (AID 1224880); also: top concentration of the series differs between compounds; nearly all actives have a fitted effect of over 45% in size
How it was run: as §5

[18] = A CellTox Green Cytotoxicity Assay to monitor cytotoxicity in HepG2 cells - 16 hour (AID 1224876); also: nearly all actives have a fitted effect of over 45% in size
How it was run: as §6

[19] = qHTS assay to identify small molecule agonists of H2AX (AID 1224845; active = well fitted activation curve with a large enough effect in the signal ratio in the repeat runs, not every such curve was filed as active; the % refers to the signal ratio; also: potency is read from the fitted curve at half-maximal effect)
How it was run: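 Wild-type CHO-K1 cells, plated overnight, exposed 3hr at 37C to 15 concentrations (0.76% DMSO final). Lysed, then HTRF anti-pH2AX (S139) cryptate and anti-H2AX-d2 antibodies, 24 hr room temperature; 665/620 nm emission read.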

[20] = qHTS assay to identify small molecule agonists of the hypoxia (HIF-1) signaling pathway (AID 1224846; active = well fitted activation curve with a large enough effect in the signal ratio in the repeat runs, not every such curve was filed as active; the % refers to the signal ratio; also: potency is read from the fitted curve at half-maximal effect)
How it was run: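 Beta-lactamase FRET read-out (CCF4-AM substrate) from ME-180 cells carrying an HRE-driven bla reporter, after 17 hrs compound exposure at 37C/5% CO2. Cells were seeded at 2,000 per well in 0.5% dialyzed FBS medium and preincubated 5 hrs.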
% is scaled to controls: 0 for no effect and ±100 for the full control effect.

CCCCc1oc2ccc(NS(C)(=O)=O)cc2c1C(=O)c1ccc(OCCCN(CCCC)CCCC)cc1
active: Potency [1] 15.1 µM | Potency [2] 43.8 µM | Potency [3] 16.8 µM | Potency [5] 9.52 µM | Potency [6] 9.52 µM | Potency [8] 9.52 µM | Potency [9] 19 µM | Potency [10] 10.7 µM | Potency [11] 21.3 µM | Potency [12] 8.49 µM | Potency [13] 19 µM | Potency [14] 9.52 µM | Potency [15] 19 µM | Potency [16] 9.52 µM
inactive: activity change, positive = activation [4] -64.5% [at 42.5 µM] | Potency [7] | Potency [17]

O=C(OCC1CO1)C1CCCCC1C(=O)OCC1CO1 (centres undefined)
inactive: Potency [1] | Potency [2] | activity change, positive = activation [4] -46.8% | Potency [5] | Potency [7] | Potency [8] | Potency [9] | Potency [10] | Potency [11] | Potency [13] | Potency [18] | Potency [14] | Potency [15] | Potency [16] | Potency [17]

CCC(CN)=C(c1ccccc1)c1ccccc1
inactive: Potency [19] | Potency [20] | Potency [2] | Potency [5] | Potency [6] | Potency [7] | Potency [8] | Potency [9] | Potency [10] | Potency [11] | max response [12] -19.1% | Potency [13] | Potency [18] | Potency [15]

C[C@@H]1C[C@H]2[C@@H]3CCC4=CC(=O)C=C[C@]4(C)[C@@]3(Cl)[C@@H](O)C[C@]2(C)[C@@]1(OC(=O)c1ccco1)C(=O)CCl
inactive: Potency [19] | Potency [2] | Potency [6] | Potency [7] | Potency [9] | Potency [10] | max response [12] -19.5% | Potency [13] | Potency [15] | Potency [16] | Potency [17]
active: Potency [3] 13.3 µM

O=C(Nc1cccc(Cl)c1)OCC#CCCl
active: Potency [19] 113 µM | Potency [3] 30.6 µM | Potency [5] 49 µM | Potency [6] 49 µM | Potency [8] 49 µM | Potency [9] 43.6 µM | Potency [10] 54.9 µM | Potency [11] 43.6 µM | Potency [12] 49 µM | Potency [14] 43.6 µM
inactive: Potency [2] | activity change, positive = activation [4] -74.2% | Potency [13] | Potency [18] | Potency [17]

COc1ccc(CN2CCN(C(c3ccc(F)cc3)c3ccc(F)cc3)CC2)c(OC)c1OC
active: Potency [2] 49.2 µM | Potency [3] 13.3 µM | Potency [6] 16.9 µM | Potency [9] 4.77 µM | Potency [10] 9.52 µM | Potency [12] 16.9 µM | Potency [16] 10.7 µM
inactive: Potency [19] | Potency [7] | Potency [13] | Potency [18] | Potency [15] | Potency [17]

Oc1c(Cl)cc(Cl)c2cccnc12
active: Potency [19] 39.1 µM | Potency [3] 9.44 µM | Potency [9] 9.52 µM | Potency [12] 8.49 µM | Potency [16] 8.49 µM
inactive: Potency [2] | Potency [5] | Potency [7] | Potency [8] | Potency [10] | Potency [11] | Potency [13] | Potency [18] | Potency [14] | Potency [17]

Cc1cc(=O)oc2cc(N(C)C)ccc12
active: Potency [20] 49 µM
inactive: Potency [19] | Potency [2] | Potency [3] | Potency [7] | Potency [8] | Potency [9] | Potency [13] | Potency [14] | Potency [15] | Potency [16] | Potency [17]

C=C(C)C(=O)OCC(O)COc1ccc(C(C)(C)c2ccc(OCC(O)COC(=O)C(=C)C)cc2)cc1 (centres undefined)
active: Potency [2] 35.7 µM | Potency [3] 27.3 µM | Potency [5] 19.5 µM | Potency [6] 12.3 µM | Potency [10] 9.77 µM | Potency [11] 19.5 µM | Potency [12] 13.8 µM | Potency [14] 21.9 µM | Potency [16] 43.6 µM
inactive: Potency [19] | Potency [7] | Potency [13] | Potency [18] | Potency [15] | Potency [17]

N#CSc1ccc(N)c([N+](=O)[O-])c1
active: Potency [3] 43.5 µM | Potency [6] 49.3 µM | Potency [10] 43.9 µM | Potency [12] 49.3 µM
inactive: Potency [19] | Potency [2] | activity change, positive = activation [4] -63.3% | Potency [7] | Potency [8] | Potency [11] | Potency [13] | Potency [18] | Potency [14] | Potency [15] | Potency [17]

COc1ccc(C(=O)/C(Br)=C\C(=O)O)cc1
active: Potency [19] 31.8 µM | Potency [9] 24.5 µM | Potency [10] 38.9 µM | Potency [12] 34.7 µM | Potency [13] 34.7 µM | Potency [16] 13.8 µM
inactive: Potency [20] | Potency [3] | Potency [7] | Potency [11] | Potency [17]

NNc1nc(-c2ccc(N)cc2)cs1
active: Potency [3] 61.1 µM | Potency [12] 21.9 µM
inactive: Potency [1] | activity change, positive = activation [4] -40.8% | Potency [5] | Potency [7] | Potency [8] | Potency [9] | Potency [10] | Potency [11] | Potency [13] | Potency [18] | Potency [14] | Potency [16] | Potency [17]

OCc1c[nH]c2ccccc12
inactive: Potency [1] | activity change, positive = activation [4] -39.5% | Potency [5] | Potency [7] | Potency [8] | Potency [14] | Potency [15] | Potency [17]
active: Potency [3] 13.7 µM

CCCCCCCC/C=C\CCCCCCCCOCCO
inactive: Potency [8] | Potency [11] | Potency [13] | Potency [17]
active: Potency [1] 28.4 µM | Potency [2] 65.6 µM | Potency [9] 31.9 µM | Potency [10] 3.19 µM | Potency [12] 3.19 µM | Potency [15] 63.7 µM | Potency [16] 63.7 µM
